Measurements from PubChem BioAssay AID1256 (The Scripps Research Institute Molecular Screening Center, 2008).
Some of the results follow. A number with no mark means an inactive call. Calls of active or inactive are those of the source. Cut-off read from the data, not from the text of the source: active = inhibition above about 20%; inactive = the rest.

What follows are compounds tested against Neuropeptide Y receptor type 1 (Homo sapiens) (UniProt P25929) (assay: NPY-Y1 receptor antagonists, selectivity check, counter-screen for NPY-Y2 antagonist project, cell-based (AID 1256;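 note: cells challenged with NPY then isoproterenol with cAMP sensed through a CNG channel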)). Conditions: cell-based NPY-Y1 antagonism counterscreen; at 3.6 µM; active compounds read high.
Chain of Neuropeptide Y receptor type 1 (Homo sapiens) (P25929 whole entry, looked up): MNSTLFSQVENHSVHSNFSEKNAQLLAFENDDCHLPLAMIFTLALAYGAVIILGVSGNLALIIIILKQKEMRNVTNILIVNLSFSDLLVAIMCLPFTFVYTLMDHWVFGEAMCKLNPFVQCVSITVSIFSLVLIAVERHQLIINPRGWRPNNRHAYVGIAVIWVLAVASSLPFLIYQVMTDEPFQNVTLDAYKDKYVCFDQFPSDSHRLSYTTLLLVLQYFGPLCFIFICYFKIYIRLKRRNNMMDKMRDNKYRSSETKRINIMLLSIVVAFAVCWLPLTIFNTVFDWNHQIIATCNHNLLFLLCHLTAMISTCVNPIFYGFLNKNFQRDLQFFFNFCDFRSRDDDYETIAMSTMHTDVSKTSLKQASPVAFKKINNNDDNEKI

Row | Structure (SMILES) | inhibition
1 | C=CCNCCCCOc1ccccc1 | -1.26%
2 | O=C(Nc1nnc(SCc2c(Cl)cccc2Cl)s1)C1CCCO1 (stereo unspecified) | 12.1%
3 | CCOc1ccc(S(=O)(=O)N/N=C(\C)c2ccc(Cl)c(Cl)c2Cl)cc1 | 17.7%
4 | Cc1ccc(NC(=O)CN2CCC3(O)CCCCC3C2c2ccc3c(c2)OCO3)c(C)c1 (stereo unspecified) | 5.96%
5 | O=C(CC(O)(C(F)(F)F)C(F)(F)F)Nc1ccc(Cl)c(Cl)c1 | 20.5% (active)
6 | c1ccc(-c2cc3c(NCC4COc5ccccc5O4)ncnc3s2)cc1 (stereo unspecified) | 19.3%
7 | Cc1cccc(OCC(O)Cn2c(=N)n(CCN3CCOCC3)c3ccccc32)c1 (stereo unspecified) | 4.2%
8 | Cc1cc(C)nc(-n2ncc3c2CC(c2ccc(C(C)C)cc2)CC3=O)n1 (stereo unspecified) | 20.4% (active)
9 | Cc1ccc(CCC(=O)Nc2ncc(Cc3cc(Cl)ccc3Cl)s2)o1 | 18.8%
10 | Cc1ccc(C2=NN(C)c3nc4ccccc4n3C2)cc1 | 8.4%
11 | CCCc1nc(SCC(=O)Nc2ccccc2OC)c2c(=O)n(C)c(=O)n(C)c2n1 | 20.6% (active)
12 | N=c1n(Cc2ccc(Cl)cc2)c2ccccc2n1CC(O)c1ccco1 (stereo unspecified) | 13.8%
13 | CCOc1ccc(C(O)Cn2c(=N)n(CCN3CCCCC3)c3ccccc32)cc1 (stereo unspecified) | 13.1%
14 | CCOC(=O)C(C)Sc1nc2ccccc2c(=O)n1CC1CCCCC1 (stereo unspecified) | 7.75%
15 | N#Cc1ccc(C(c2nnnn2CCc2ccccc2)N2CCCCCC2)cc1 (stereo unspecified) | 7.96%
16 | COc1cccc(-c2ccc(C#N)c(SCC(=O)NCCc3ccc(Cl)cc3)n2)c1 | 9.97%
